Laboratory results from PubChem BioAssay (Tox21).
Results filed as inconclusive are left out. The source made the active and inactive calls. Unless noted, calls come from the whole dose curve; as a rule, active = well fitted curve in the direction sought with a large enough effect in the repeat runs; inconclusive = weak or mixed curves; inactive = no such curve, though single readings can be large; an effect the other way counts as inactive or inconclusive.

Experiments:
[1] = qHTS assay to identify small molecule antagonists of the androgen receptor (AR) signaling pathway using the MDA cell line in the presence of 0.5 nM R1881 - cell viability counter screen (AID 1259242); note: nearly all actives have a fitted effect of over 45% in size; note: potency is the fitted concentration of half-maximal effect
Method in brief: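 Live-cell protease activity was measured by CellTiter-Fluor fluorescence after 30 min. Before that, MDA-kb2 MMTV-luciferase cells had 16 hr at 37C without CO2, exposed to test compounds and 0.5 nM R1881 final.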

[2] = biological target: Androgen receptor (Homo sapiens) (UniProt P10275); experiment: qHTS assay to identify small molecule antagonists of the androgen receptor (AR) signaling pathway using the MDA cell line in the presence of 0.5 nM R1881 (AID 1259243); note: nearly all actives have a fitted effect of over 50% in size; note: potency is the fitted concentration of half-maximal effect
Method in brief: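 Luminescent reporter readout (ONE-Glo, 30 min, room temperature) after 16 hr co-treatment of MDA-kb2 cells with test compounds and 0.5 nM R1881 final, at 37C without CO2. The MMTV-driven luciferase responds to both AR and GR.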

[3] = biological target: Estrogen receptor (Homo sapiens) (UniProt P03372); experiment: qHTS assay to identify small molecule antagonists of the estrogen receptor alpha (ER-alpha) signaling pathway using the BG1 cell line in the presence of 0.1 nM 17-beta-estradiol (AID 1259244); note: nearly all actives have a fitted effect of over 50% in size; note: potency is the fitted concentration of half-maximal effect
Method in brief: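 Luciferase luminescence (ONE-Glo, 30 min at room temperature) was read after 22 hr at 37C exposure to compounds plus 17beta-estradiol at 0.1 nM final. Cells were VM7Luc4E2 with endogenous ER-alpha and an ERE-driven luciferase, pre-cultured 5 days in hormone-depleted medium.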

[4] = qHTS assay to identify small molecule agonists of the sonic hedgehog signaling (Shh) pathway - cell viability counter screen (AID 1259366); note: nearly all actives have a fitted effect of over 50% in size; note: potency is the fitted concentration of half-maximal effect
Method in brief: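 After a 4hr attachment at 37C, NIH/3T3 cells bearing an integrated Gli1-driven luciferase reporter were dosed with compounds. Treatment lasted 24hr, with the final hour including CellTiter-Fluor for a fluorescence viability measurement.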

[5] = qHTS assay to identify small molecule antagonists of the sonic hedgehog signaling (Shh) pathway - cell viability counter screen (AID 1259367); note: nearly all actives have a fitted effect of over 55% in size; note: potency is the fitted concentration of half-maximal effect
Method in brief: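 Tox21 library chemicals were tested on a Gli1-Luc NIH/3T3 clone (2,000 cells/well) stimulated by conditioned medium; viability was quantified as fluorescence from CellTiter-Fluor reagent added at 23 hr.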

[6] = qHTS assay to identify small molecule agonists of the sonic hedgehog signaling (Shh) pathway (AID 1259368; calls by dose curve;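 note: NIH/3T3-derived 3T3Gli1-Luc cells carrying a stable Gli1-driven firefly luciferase reporter; series mostly up to about 92 µM; nearly all actives have a fitted effect of over 15% in size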)
Method in brief: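 Luminescence was read after 30 min at room temperature with luciferase reagent. Before that, 3T3Gli1-Luc cells (NIH/3T3 clone, stable Gli1-Luc reporter; 2,000/well) were exposed to compounds for 24 hr at 37C, 5% CO2, compounds being added 4 hr post-plating.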

[7] = qHTS assay to identify small molecule HDAC inhibitors (AID 1259364); note: top concentration of the series differs between compounds; nearly all actives have a fitted effect of over 45% in size
Method in brief: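 Luminescence read after 30 min room-temperature HDAC-Glo incubation measures cellular class I/II HDAC activity. Compounds were applied for 2 hr at 37 C to HCT-116 wild-type cells seeded the day before.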

[8] = qHTS assay to identify small molecule HDAC inhibitors - cell viability counter screen (AID 1259365); note: nearly all actives have a fitted effect of over 50% in size; note: potency is the fitted concentration of half-maximal effect; for activity change, negative = cytotoxicity: series mostly up to about 92 µM
Method in brief: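 Following a 2hr exposure of overnight-plated wild-type HCT-116 cells to DMSO-delivered compounds, CellTiter-Glo was added and luminescence recorded after 30min at room temperature.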

[9] = qHTS assay to identify small molecule antagonists of the sonic hedgehog signaling (Shh) pathway (AID 1259369; calls by dose curve; note: nearly all actives have a fitted effect of over 45% in size; note: potency is the fitted concentration of half-maximal effect)
Method in brief: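 Antagonist mode: compound added to 3T3 Gli1-Luc cells followed by conditioned-medium stimulation, 24 h at 37 C, 5% CO2. Inhibition taken as loss of Gli1-driven luciferase luminescence.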

[10] = qHTS assay to identify small molecule phospholipidosis (PLD) inducers (AID 1259344; active = well fitted curve in the direction sought with a large enough effect; an effect the other way counts as inactive or inconclusive)
Method in brief: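 Image-based: LipidTOX Red pit count/intensity per well and per cell; HepG2, 24 h compound at 37 C, PFA fixation, Hoechst counterstain.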
% is set by controls: 0 for no effect and ±100 for the full control effect.

Androgen receptor (Homo sapiens), sequence (P10275 whole entry, looked up): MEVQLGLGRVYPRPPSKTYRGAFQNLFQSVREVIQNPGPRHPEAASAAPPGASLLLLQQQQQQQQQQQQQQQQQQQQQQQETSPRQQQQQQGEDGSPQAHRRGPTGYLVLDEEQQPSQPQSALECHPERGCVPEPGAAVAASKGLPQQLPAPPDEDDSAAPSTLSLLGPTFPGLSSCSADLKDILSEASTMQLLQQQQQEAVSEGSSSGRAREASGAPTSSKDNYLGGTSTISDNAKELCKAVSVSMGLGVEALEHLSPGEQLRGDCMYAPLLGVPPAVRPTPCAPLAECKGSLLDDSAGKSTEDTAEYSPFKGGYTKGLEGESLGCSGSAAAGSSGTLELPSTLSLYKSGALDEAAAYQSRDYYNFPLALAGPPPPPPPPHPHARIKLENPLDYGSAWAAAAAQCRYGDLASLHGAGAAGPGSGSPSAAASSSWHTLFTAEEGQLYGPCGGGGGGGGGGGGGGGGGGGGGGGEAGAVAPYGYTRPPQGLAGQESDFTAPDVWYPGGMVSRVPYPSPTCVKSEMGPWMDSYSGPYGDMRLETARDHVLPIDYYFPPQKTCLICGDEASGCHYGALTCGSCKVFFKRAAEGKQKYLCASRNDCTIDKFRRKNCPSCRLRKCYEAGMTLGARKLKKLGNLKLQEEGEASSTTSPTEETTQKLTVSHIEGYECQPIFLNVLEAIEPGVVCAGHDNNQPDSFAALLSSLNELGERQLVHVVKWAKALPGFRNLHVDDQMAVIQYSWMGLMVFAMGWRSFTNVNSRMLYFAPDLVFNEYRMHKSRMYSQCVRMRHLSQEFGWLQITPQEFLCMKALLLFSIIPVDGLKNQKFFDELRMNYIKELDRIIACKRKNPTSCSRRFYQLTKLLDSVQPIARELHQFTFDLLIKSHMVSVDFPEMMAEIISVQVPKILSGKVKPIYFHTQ
Estrogen receptor (Homo sapiens), sequence (P03372 whole entry, looked up): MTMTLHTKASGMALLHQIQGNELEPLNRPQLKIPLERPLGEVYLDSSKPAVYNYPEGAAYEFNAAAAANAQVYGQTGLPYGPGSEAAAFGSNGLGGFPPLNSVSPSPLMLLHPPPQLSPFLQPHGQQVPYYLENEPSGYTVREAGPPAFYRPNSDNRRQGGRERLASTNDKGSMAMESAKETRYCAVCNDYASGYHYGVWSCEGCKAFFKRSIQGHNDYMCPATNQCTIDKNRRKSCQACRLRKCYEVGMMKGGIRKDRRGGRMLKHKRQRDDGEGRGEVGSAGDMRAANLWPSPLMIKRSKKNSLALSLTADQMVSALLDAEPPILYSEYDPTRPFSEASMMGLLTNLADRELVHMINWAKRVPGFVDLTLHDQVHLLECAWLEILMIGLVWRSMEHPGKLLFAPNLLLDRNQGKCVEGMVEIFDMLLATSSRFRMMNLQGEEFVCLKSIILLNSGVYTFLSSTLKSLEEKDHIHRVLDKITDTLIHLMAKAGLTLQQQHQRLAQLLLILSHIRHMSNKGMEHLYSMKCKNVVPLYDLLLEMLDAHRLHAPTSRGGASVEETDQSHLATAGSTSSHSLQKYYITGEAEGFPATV

[CH3][Hg][Cl]
active: Potency [1] 21.6 µM | Potency [2] 19.3 µM | Potency [4] 4.84 µM | Potency [5] 68.4 µM
inactive: Potency [3] | Potency [6]

Cc1ccc(C(=O)Cl)cc1
inactive: Potency [1] | Potency [2] | Potency [3] | Potency [7] | Potency [8] | Potency [4] | Potency [5] | Potency [6]

Clc1ccc(Oc2ccccc2)cc1
inactive: Potency [1] | Potency [2] | Potency [3] | Potency [8] | Potency [4] | Potency [5] | Potency [6] | Potency [9]

C[C@@H]1O[C@@H](O[C@H]2C[C@@H](O)[C@]3(CO)[C@H]4[C@H](O)C[C@]5(C)[C@@H](C6=CC(=O)OC6)CC[C@]5(O)[C@@H]4CC[C@]3(O)C2)[C@H](O)[C@H](O)[C@H]1O
inactive: Potency [1] | Potency [2] | Potency [3] | Potency [10] | Potency [7] | Potency [8] | Potency [4] | Potency [5] | Potency [6] | Potency [9]

O=C(CCl)Nc1ccccc1
active: Potency [1] 61.1 µM | Potency [2] 48.6 µM | Potency [3] 61.1 µM | Potency [4] 12.2 µM | Potency [5] 27.3 µM
inactive: Potency [7] | Potency [8] | Potency [6] | Potency [9]

N#CCCSCCC#N
inactive: Potency [1] | Potency [2] | Potency [3] | Potency [7] | Potency [8] | Potency [4] | Potency [6] | Potency [9]

CC(Cl)CN(C)C (stereo unspecified)
inactive: Potency [1] | Potency [2] | Potency [3] | Potency [7] | Potency [8] | Potency [4] | Potency [5] | Potency [6]

Nc1c(Oc2ccccc2)cc(O)c2c1C(=O)c1ccccc1C2=O
inactive: Potency [1] | Potency [2] | Potency [3] | Potency [7] | Potency [8] | Potency [4] | Potency [9]

CCCCCCCCCCCCCCCCCCn1cc[n+](C)c1
active: Potency [1] 34.2 µM | Potency [2] 3.83 µM | Potency [3] 15.3 µM | Potency [4] 30.5 µM | Potency [5] 30.5 µM | Potency [9] 0.0542 µM
inactive: Potency [7] | Potency [8] | Potency [6]

N#C/C=C/c1ccccc1
inactive: Potency [1] | Potency [2] | Potency [3] | Potency [7] | Potency [8] | Potency [4] | Potency [5] | Potency [9]

ClC1=C(Cl)[C@]2(Cl)[C@@H]3[C@@H](Cl)[C@@H](Cl)C[C@@H]3[C@@]1(Cl)C2(Cl)Cl
inactive: Potency [1] | Potency [2] | Potency [3] | Potency [7] | Potency [8] | Potency [4] | Potency [5] | Potency [6] | Potency [9]

CC1(C)CC/C(=C/c2ccc(Cl)cc2)C1(O)Cn1cncn1 (stereo unspecified)
inactive: Potency [1] | Potency [10] | Potency [7] | Potency [8]
active: Potency [2] 1.21 µM | Potency [3] 68.2 µM | Potency [4] 17.1 µM

[Cl][Sn]([c]1ccccc1)([c]1ccccc1)[c]1ccccc1
active: Potency [1] 1.64 µM | Potency [2] 0.82 µM | Potency [4] 0.231 µM | Potency [5] 0.366 µM | Potency [9] 0.206 µM
inactive: activity change, negative = inhibition [3] -95.6% [at 19 µM] | activity change, negative = inhibition [7] -5.43% [at 19 µM] | activity change, negative = cytotoxicity [8] 26.2% [at 19 µM] | activity change [6] -11.2% [at 18.9 µM, active compounds read high]

C[C@@H]1CC[C@@]2(OC1)O[C@H]1[C@@H](O)[C@H]3[C@@H]4CC[C@H]5C[C@@H](O[C@@H]6O[C@H](CO)[C@H](O[C@@H]7O[C@H](CO)[C@@H](O)[C@H](O[C@@H]8OC[C@@H](O)[C@H](O)[C@H]8O)[C@H]7O[C@@H]7O[C@H](CO)[C@@H](O)[C@H](O[C@@H]8O[C@H](CO)[C@@H](O)[C@H](O)[C@H]8O)[C@H]7O)[C@H](O)[C@H]6O)[C@H](O)C[C@]5(C)[C@H]4CC[C@]3(C)[C@H]1[C@@H]2C
active: Potency [1] 23 µM | Potency [2] 14.5 µM | Potency [3] 57.8 µM | Potency [8] 29 µM | Potency [4] 32.5 µM
inactive: Potency [6]

CC(C)C(=O)Cl
inactive: Potency [1] | Potency [2] | Potency [7] | Potency [8] | Potency [4] | Potency [5] | Potency [6] | Potency [9]

c1ccc2cc3c(cc2c1)-c1cccc2cccc-3c12
active: Potency [2] 3.02 µM
inactive: Potency [1] | Potency [7] | Potency [8] | Potency [5] | Potency [9]

C[As+](C)(C)CC(=O)[O-]
inactive: Potency [1] | Potency [2] | Potency [7] | Potency [8] | Potency [4] | Potency [6] | Potency [9]

O=[N+]([O-])c1cc([N+](=O)[O-])c2ccccc2c1
active: Potency [2] 4.33 µM | Potency [9] 1.22 µM
inactive: Potency [1] | Potency [7] | Potency [8] | Potency [4] | Potency [5] | Potency [6]

COC12CC[C@@]3(C[C@@H]1C(C)(O)C(C)(C)C)[C@H]1Cc4ccc(O)c5c4[C@@]3(CCN1CC1CC1)[C@H]2O5 (stereo partly specified)
inactive: Potency [10] | Potency [7] | Potency [8]
active: Potency [1] 54.1 µM | Potency [3] 24.2 µM | Potency [4] 24.2 µM

CC(C)(C)OO
inactive: Potency [1] | Potency [2] | Potency [7] | Potency [8] | Potency [4] | Potency [5] | Potency [6] | Potency [9]

CN(CCCC(=O)c1cccnc1)N=O
inactive: Potency [1] | Potency [2] | Potency [7] | Potency [8] | Potency [4] | Potency [5] | Potency [6] | Potency [9]

CC(C)(C)C(O)C(Oc1ccc(-c2ccccc2)cc1)n1cncn1 (stereo unspecified)
inactive: Potency [1] | Potency [7] | Potency [8] | Potency [6]
active: Potency [2] 30.6 µM | Potency [4] 30.6 µM | Potency [5] 24.3 µM | Potency [9] 12.2 µM

FC(Cl)(Cl)Cl
inactive: Potency [1] | Potency [2] | Potency [8] | Potency [4] | Potency [5] | Potency [6] | Potency [9]

CC(C)CBr
inactive: Potency [1] | Potency [2] | Potency [7] | Potency [8] | Potency [4] | Potency [5] | Potency [6] | Potency [9]
